Bioassay records as filed in PubChem.
A selection: hits, their analogues and other compounds. The true share with any hit is near 3.5%.
ANO1 activ: TMEM16A chloride channel activators or potentiators, primary screen, cell-based, HTS; HEK293 TMEM16A/YFP-H148Q/I152L, iodide quench fluorescence; hits give low values; B-score at 10 µM; 340,000 compounds, 0.3% hits; AID 623877, 2012;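 active = fluorescence-ratio B-score plate-corrected deviation score at least 3 library SD below zero, with starting fluorescence score within 5 deviations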;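 also: channel opened by trigger with iodide after compound preincubation; score built on the fluorescence ratio of max minus min over baseline; more negative score means more quench and so TMEM16A activation or potentiation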
KCNK3 block: human KCNK3 channel inhibitors, primary screen, CHO cells, FluxOR thallium flux, B-score; Potassium channel subfamily K member 3 (Homo sapiens), O14649; FluxOR fluorescence; hits give low values; B-score at 10 µM; 340,000 compounds, 0.84% hits;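 active = B-score under library mean minus 4 SD, starting fluorescence ratio at most library mean plus 5 SD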;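 also: more negative B-score means stronger inhibition of thallium flux through KCNK3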
ANO1 block: TMEM16A chloride channel inhibitors, primary screen, cell-based, HTS | Anoctamin-1 (Mus musculus), Q8BHY3 | HEK293 TMEM16A/YFP iodide influx fluorescence, ionomycin | normalized B-score (activity score, 25-100; higher = stronger inhibition) at 10 µM | 310,000 compounds, 1.2% hits;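 active = ratio plate-corrected score three or more library SD toward inhibition, starting fluorescence score within five deviations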;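 also: score derived from kinetic fluorescence span divided by baseline fluorescence per well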
Kir21 inh: inhibitors of mouse Kir2.1 inward-rectifier potassium channel. HEK293-Kir2.1, FluxOR thallium flux fluorescence; hits give low values. B-score at 10 µM. 310,000 compounds, 0.85% hits. Inward rectifier potassium channel 2 (Mus musculus), P35561. AID 1672, 2009;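 active = fluorescence ratio B-score at or below minus 3 SD of library scores, with starting-brightness B-score within 2 SD, cut at about -4.2 in these data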;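 also: channel flux triggered by added potassium and thallium sulfate stimulus; B-score of peak minus minimum fluorescence over baseline after thallium stimulus; more negative B-score means stronger Kir2.1 block with less thallium influx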
KCNK9 inh: KCNK9 potassium channel inhibitors, primary screen, HEK293 cells, thallium flux. Potassium channel subfamily K member 9 (Homo sapiens), Q9NPC2. FluxOR thallium flux fluorescence; hits give low values. B-score at 10 µM. 310,000 compounds, 1.2% hits. AID 488922, 2010;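 active = ratio B-score over 3 SD below the library mean, with starting fluorescence within 5 SD of its mean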;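 also: negative B-score means less thallium flux so channel inhibition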
Target sequence (Q9NPC2 whole entry, looked up): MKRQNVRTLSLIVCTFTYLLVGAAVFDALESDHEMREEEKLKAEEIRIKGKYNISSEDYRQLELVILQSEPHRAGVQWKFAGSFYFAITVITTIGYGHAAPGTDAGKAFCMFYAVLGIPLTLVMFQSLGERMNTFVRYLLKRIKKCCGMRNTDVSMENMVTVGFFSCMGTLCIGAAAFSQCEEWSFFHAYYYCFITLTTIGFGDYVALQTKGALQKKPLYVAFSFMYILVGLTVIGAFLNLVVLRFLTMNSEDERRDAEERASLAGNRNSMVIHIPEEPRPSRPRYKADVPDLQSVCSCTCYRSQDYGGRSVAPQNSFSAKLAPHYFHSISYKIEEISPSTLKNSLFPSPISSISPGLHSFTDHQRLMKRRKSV
KCNK3 inh conf: retest of human KCNK3 channel inhibitors, confirmation, CHO cells, FluxOR thallium flux, triplicate; shares compounds with KCNK3 block; FluxOR fluorescence; 0% buffer, 100% carvedilol maximal block; ratio percent of control, % at 10 µM; 2,400 compounds, 99% hits;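 active = ratio percent of control, averaged over triplicates, above buffer control mean plus 5 SD, cut at about 64% in these data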;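 also: ratio is the fluorescence rise from min to max over baseline after thallium stimulus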
KCNK3 uninduced: thallium flux inhibition in non-induced cells, primary screen, counter-screen for KCNK3 inhibitor project, cell-based, non-induced KCNK3 line, FluxOR thallium, triplicate | thallium flux ratio (lower = more inhibition) at 10 µM | non-induced KCNK3 parental cells; hits give low values | shares compounds with KCNK3 block | AID 651747, 2012 | 2,400 compounds, 40% hits;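 active = thallium flux ratio, averaged over three wells, more than 5 SD below the buffer control mean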;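 also: host cells are CHO cells without KCNK3 induction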
Large screens that a line does not name were inactive (follow-up assays come after a bar, where shown).

CSc1cccc(NC(=O)N2CCc3ccc(NC(=O)c4ccccn4)cc3C2)c1	KCNK3 block -11 | KCNK3 inh conf 112 | KCNK3 uninduced 0.16
C[C@H](NC(=O)c1[nH]cnc1C(=O)Nc1ccc(CNC(=O)OC(C)(C)C)cc1)C(=O)OC(C)(C)C	none
CCN(CC)CCn1c(=S)[nH]c2ccc(Br)cc2c1=O	none
CN(CC(=O)NCC(=O)Nc1ccc(F)cc1)CC(=O)Nc1ccc(Cl)c(C(F)(F)F)c1	none (no result: ANO1 block, Kir21 inh, KCNK9 inh)
C=CCn1c(-c2ccccc2)cc(SC)c(C#N)c1=O	KCNK3 block -9.5 | KCNK3 inh conf 84 | KCNK3 uninduced inactive
COc1cccc(C(C(=O)NC2CCCCC2)N(CC2CCCO2)C(=O)CNC(=O)c2ccco2)c1 (stereo not drawn)	none
CCc1nc(SCC(=O)NCCc2ccccc2)c2oc3ccccc3c2n1	none
Cc1onc(-c2ccc(Cl)cc2Cl)c1-c1csc(COc2ccccc2)n1	KCNK3 block -9.6 | KCNK3 inh conf 101 | KCNK3 uninduced 0.15
Cc1[nH]c2ccccc2c1SCCNC(=O)c1ccc(Br)o1	KCNK3 block -9 | KCNK3 inh conf 97 | KCNK3 uninduced inactive
COc1ccc(CN2CCCC(N3CCN(c4cccc(Cl)c4)CC3)C2)cc1OC (stereo not drawn)	none
O=C(NCCC(c1ccccc1)c1ccccc1)c1ccc(Br)o1	KCNK3 block -9.7 | KCNK3 inh conf 114 | KCNK3 uninduced inactive
O=C(O)c1cccc(NC2=C(Cl)C(=O)c3ccccc3C2=O)c1	KCNK3 block -8.7, Kir21 inh -7.3 (no result: ANO1 block) | KCNK3 inh conf 126 | KCNK3 uninduced 0.12
O=C(CC(c1ccccc1)c1ccccc1)Nc1ccc(O)cc1	KCNK3 block -9.7 | KCNK3 inh conf 88 | KCNK3 uninduced inactive
COc1ccc(NC(=O)CSc2nc(=O)n(CCN(C)C)c3c2CCCC3)cc1	none
CC(=O)N1N=C2/C(=C/c3ccccc3)CCCC2C1c1ccccc1 (stereo not drawn)	KCNK3 block -9.6 | KCNK3 inh conf 103 | KCNK3 uninduced inactive
Cc1ccccc1S(=O)(=O)Oc1ccc2ccc(O)cc2c1	KCNK3 block -10 | KCNK3 inh conf 97 | KCNK3 uninduced inactive
CCCCOc1ccc2ccccc2c1C=O	KCNK3 block -15 | KCNK3 inh conf 129 | KCNK3 uninduced inactive
CCOC(=O)c1cc2sccc2n1CC(=O)c1ccc2c(c1)OCCO2	KCNK3 block -9.5 | KCNK3 inh conf 89 | KCNK3 uninduced inactive
O=C(NCCc1csc(-c2ccccc2)n1)c1ccc(Br)o1	KCNK3 block -11 | KCNK3 inh conf 92 | KCNK3 uninduced inactive
N#C/C(=C\c1c(N2CCN(Cc3ccccc3)CC2)nc2ccccn2c1=O)S(=O)(=O)c1ccccc1	KCNK3 block -9 | KCNK3 inh conf 103 | KCNK3 uninduced inactive
CCCN1Cc2cccc(C(=O)NCCc3cccc(C)c3)c2C1=O	KCNK3 block -9.7 | KCNK3 inh conf 110 | KCNK3 uninduced 0.15
C=Cc1ccc(CN2CCCN(Cc3ccc(F)cc3)S2(=O)=O)cc1	none
COCCNC(=O)C(c1ccc(F)cc1)N(Cc1ccccc1)C(=O)CCC(=O)Nc1ccccn1 (stereo not drawn)	none
Cc1cc(OCC(=O)OCC(=O)Nc2cc(C(F)(F)F)ccc2N2CCOCC2)ccc1Cl	none
O=[N+]([O-])c1ccc(/C=N/Nc2nc(N3CCCCC3)nc(N3CCCCC3)n2)cc1	none
COc1ccc(OC)c2sc(N(CCN(C)C)C(=O)c3cc(Cl)sc3Cl)nc12	none
CCOC(=O)CSc1nc2ccccc2c(=O)n1Cc1ccco1	none
Cc1ccc(C)c(CSC2=NCCN2S(=O)(=O)c2ccccc2)c1	KCNK3 block -11, KCNK9 inh -7.9 | KCNK3 inh conf 129 | KCNK3 uninduced 0.15
Cc1ccc(/C=N/n2cnc3sc4c(c3c2=O)CCCC4)o1	none
O=S(=O)(NC(=NCCc1ccc(Cl)cc1)c1ccccc1Cl)c1cccs1	KCNK3 block -8.9 | KCNK3 inh conf 114 | KCNK3 uninduced 0.16
Cc1cccc(NC(=O)C(C)Oc2ccc(C)nc2[N+](=O)[O-])c1 (stereo not drawn)	none (no result: ANO1 block, Kir21 inh, KCNK9 inh)
CN(C)S(=O)(=O)Oc1ccsc1C(=O)Nc1cccc(Cl)c1Cl	KCNK3 block -9.1 | KCNK3 inh conf 88 | KCNK3 uninduced inactive
Cc1ccc(-c2nnn(CC(=O)N(CCCO)C(C(=O)NC3CCCC3)c3ccc(F)cc3)n2)o1 (stereo not drawn)	none
O=C1C(Cl)=C(NCCc2ccccc2)C(=O)c2ccccc21	KCNK3 block -14 (no result: ANO1 block, Kir21 inh, KCNK9 inh) | KCNK3 inh conf 161 | KCNK3 uninduced 0.065
Cc1ccc(C(C#N)c2ccc(C(=O)c3ccc(F)cc3)cc2)cc1 (stereo not drawn)	KCNK3 block -8.8, ANO1 block 25 | KCNK3 inh conf 99 | KCNK3 uninduced 0.12
O=C(CSc1nc2ccccc2c(=O)n1Cc1ccco1)c1ccccc1	KCNK3 block -11 | KCNK3 inh conf 91 | KCNK3 uninduced inactive
CCOC(=O)/C(=C\c1ccc(N2CCC(c3ccccc3)=N2)cc1)C(C)=O	KCNK3 block -12 (no result: ANO1 block, Kir21 inh, KCNK9 inh) | KCNK3 inh conf inactive | KCNK3 uninduced inactive
CCCN(C(=O)CCl)C1=CCCCC1	none
CC1=C(C(=O)Nc2cccc(C(=O)NCc3ccc(F)cc3)c2)SCCO1	KCNK3 block -9 | KCNK3 inh conf 84 | KCNK3 uninduced inactive
CCN(CC)CC(=O)Nc1ccccc1SCC(=O)Nc1ccsc1C(=O)OC	KCNK3 block -9.9 | KCNK3 inh conf 98 | KCNK3 uninduced inactive
O=C(NCc1ccc2c(c1)OCO2)c1ccc(CSCc2ccc(Cl)cc2)o1	KCNK3 block -8.8 | KCNK3 inh conf 96 | KCNK3 uninduced 0.14
CC(OC(=O)C1CC1)C(=O)Nc1cc(C(F)(F)F)ccc1Cl (stereo not drawn)	KCNK3 block -9.9 | KCNK3 inh conf 77 | KCNK3 uninduced 0.15
COc1ccc(N/C(C)=C/C(=S)Nc2ccccc2)cc1	none
COc1cccc(-c2nc(C(=O)NCC3CCCO3)cc3c2[nH]c2ccccc23)c1 (stereo not drawn)	KCNK3 block -11, KCNK9 inh -6.8 | KCNK3 inh conf 64 | KCNK3 uninduced 0.15
COc1ccc(S(=O)(=O)Nc2ccccc2N2CCOCC2)cc1OC	none (no result: ANO1 block, Kir21 inh, KCNK9 inh)
